Among the data in PubChem BioAssay (NCI) are growth values, retold here.

Structures are written as SMILES. The panel holds about 83,000 compounds, 20% with a hit somewhere; the sample as a whole holds those more often.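 Compound tested at a single concentration for 48 hours in 96-well plates; a percent growth value below 10 was scored as active.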 The source made the active and inactive calls.

The subject of the assay is MCF7 breast. Description: NCI-60 one-dose screen, 48 h (100 = growth as untreated, 0 = no growth, -100 = all killed). The conditions noted are these: 10 µM unless noted. Here is the method:
Growth inhibition of the MCF7 human tumor cell line is measured as a screen for anti-cancer activity. Cells are grown in 96 well plates and exposed to the test compound for 48 hours. Compounds are tested at a single concentration, which is 10^-5 M for most compounds. The reported endpoint is percent growth (GI% or GIPRCNT), where numbers from 0 - 100% represent growth inhibition, and numbers from -100% - 0 represent cell death. For example, a value of 40 represents 60% growth inhibition. A value of 0 means no net growth occurred over the course of the experiment. A value of -40 indicates 40% of cells at the beginning of the experiment died by the end of the experiment. A value of -100 means all cells are dead at the end of the experiment.
NCI-60 Human Tumor Cell Lines Screen was performed using the standard one-dose NCI protocol, which is described in more detail at https://dtp.cancer.gov/discovery_development/nci-60/default.htm.
Compounds with GIPRCNT values below 10 were considered active. Activity score was based on GIPRCNT using the following formula: […]
Score is 0 for GIPRCNT values of 100 or above, 50 for GIPRCNT values of 0, and 100 for GIPRCNT values of -100.
Consider `CCOc1ccccc1/C=N\Nc1ccc(S(=O)(=O)c2ccc(N/N=C/c3ccccc3OCC)cc2)cc1`, for which the growth was 79.1% (inactive). Consider `CC(C)c1ccc(/C=N/N=C(N)N)cc1`, for which the growth was 8.1% (active). On to `CCOC(=O)c1nn(C2CCCCO2)c2ccc(NC(=O)CSc3nc4ccccc4c(=O)[nH]3)cc12` (stereo not given), for which the growth was 92.1% (inactive). Consider `CC1(C)CC[C@]2(C(N)=O)CC[C@]3(C)C(=CC[C@@H]4[C@@]5(C)C/C(=C/c6cccnc6)C(=O)C(C)(C)[C@@H]5CC[C@]43C)[C@@H]2C1`, for which the growth is -9.32% [100 µM] (active). As for `C=C(C)[C@@H]1CC[C@]2(C(=O)O)CC[C@]3(C)[C@H](CC[C@@H]4[C@@]5(C)C/C(=C/c6ccco6)C(=O)C(C)(C)[C@@H]5CC[C@]43C)[C@@H]12`, the figure is -53.2% [100 µM] (active); as for `Cc1ccc(-c2cc(-c3ccc(C)cc3)nc(NCCNc3ccnc4cc(Cl)ccc34)n2)cc1`, -77.3% (active); as for `Cc1ccccc1-n1nnc(C(=O)Nc2nc3ccc(F)cc3s2)c1C`, 65.3% (inactive). `CCCCCC1CCCCN1C(=O)OCCCC` (stereo not given): the growth is 96.7% (inactive). Regarding `O=C(O)c1cn(C2CC2)c2cc(N3CCN(Cc4cc(Cl)ccc4O)CC3)c(F)cc2c1=O`, the growth was 54.6% (inactive). As for `COc1cc(NCc2ccccc2O)c2ncccc2c1`, the figure is 95.2% (inactive); as for `C=C(CN=[N+]=[N-])[C@@H]1CC[C@]2(C)[C@H](CC[C@@H]3[C@H]4[C@H]5OC(=O)[C@@]4(CCC5(C)C)CC[C@]32C)[C@@]1(C)CCC#N`, 64.5% [100 µM] (inactive); as for `C[C@H]1[C@H](C)CC[C@]2(C(=O)O)CC[C@]3(C)C(=CC[C@@H]4[C@@]5(C)C/C(=C/c6ccco6)C(=O)C(C)(C)[C@@H]5CC[C@]43C)[C@H]12`, -74.7% [100 µM] (active). Regarding `COc1ccc(C2CC(c3cc(OC)c(OC)c(OC)c3)=NN2C(C)=O)cc1OCC(=O)Nc1nc2ccc(C(F)(F)F)cc2s1` (stereo not given), the growth is 65% (inactive).

For the compound `CCN(CC)CCCC(C)Nc1ccnc2cc(Cl)c(SCc3ccccc3)cc12` (stereo not given), the growth was -49.5% (active). With `CC1(C)CC[C@]2(C(=O)O)CC[C@]3(C)C(=CC[C@@H]4[C@@]5(C)C/C(=C/c6cccnc6)[C@H](O)C(C)(C)[C@@H]5CC[C@]43C)[C@@H]2C1`, the growth was 3.95% [100 µM] (active). Then `O=C(OCc1ccc2c(Cl)cc(Cl)c(O)c2n1)N1CCNCC1`, with 34.6% (inactive); and `O=C(Nc1cc(F)cc2cccnc12)c1cnc(N2CCNCC2)cn1`, with 10.2% (inactive).

Take `CCCCCCCCCCCCCC[n+]1cccc(C(N)=O)c1`: the growth is 39.4% (inactive).

In the case of `CCCCNC(=O)NS(=O)(=O)Cc1ccccc1`, the growth was 96.6% (inactive). Consider `CN(C)CCCNc1nc(-c2cccc(C(Cl)(Cl)Cl)c2)nc(C(Cl)(Cl)Cl)n1`, for which the growth is 93.5% (inactive). Take `C=CCCCCOc1ccccc1-c1cnc(OCCCCC=C)n1C`: the growth is 42.2% (inactive). Regarding `CCN(CC)CCCC(C)Nc1c2ccc(C)cc2nc2ccc(OC)cc12` (stereo not given), the growth is 4.31% (active). Then `C[N+](C)(C)c1ncnc2[n-]cnc12`, with 89.8% (inactive); and `CC(C)OC(=O)Nc1cc(F)ccc1F`, with 97.1% (inactive). Then `O=C(NCc1ccc(Cn2c(=O)sn(-c3ccccc3)c2=O)cc1)OCc1ccc2c(Br)cc(Br)c(O)c2n1`, with -29% (active); and `C#C[C@]1(O)CC[C@H]2[C@@H]3CC=C4c5nc(Nc6ncccn6)sc5CC[C@]4(C)[C@H]3CC[C@@]21C`, with 59.7% (inactive); and `COc1ncnc2c(-c3ccccc3)cn(COCc3ccccc3)c12`, with 48.1% (inactive). `O=c1[nH]c(CN2CCN(c3cccc(Cl)c3)CC2)nc2cc(Cl)ccc12`: the growth was 86.2% (inactive). Turning to `COc1ccc2c3ccnc(C(F)(F)F)c3n(CCCCN)c2c1`, the growth is 35.5% (inactive). Take `Cc1ccc(N)c(O)c1`: the growth was 83.5% (inactive).

With `Nc1cc(NN=C(c2ccc(O)cc2)c2ccc(O)cc2)c([N+](=O)[O-])cc1[N+](=O)[O-]`, the growth is -60.5% (active). Then `O=C(Nc1ccc(Oc2ccc(F)cc2)c(Cl)c1)c1cnccn1`, with 29.7% (inactive).

In the case of `O=C1NC(=O)C(Cc2ccc(OCc3ccc(-c4cc(F)c(F)c(F)c4)cc3)cc2)S1` (stereo not given), the growth was 83.9% (inactive).

As to `Cn1cc(-c2noc(C(=O)c3cn(C)c4ncc(Br)cc34)n2)c2ccccc21`, the growth is 90.5% (inactive). As for `Cc1ccc(S(=O)(=O)N/N=C2\CC3CCC2(C)C3(C)C)cc1` (stereo not given), the figure is 90.3% (inactive); as for `CC1(C)CC[C@]2(C(=O)O)CC[C@]3(C)[C@H](CC[C@@H]4[C@@]5(C)CCC(=O)C(C)(C)[C@@H]5CC[C@]43C)[C@H]2[C@H]1OC(=O)C(F)(F)F`, -40.1% [100 µM] (active); as for `c1ccc2c(c1)CN(CCCN1CCOCC1)C2`, 94.6% (inactive). With `O=C(CCCCCCSc1nc(-c2ccc(Cl)cc2)cc(-c2ccc(Cl)cc2)n1)NO`, the growth is 14.5% (inactive).

Consider `COc1ccc2nc3c(cc2c1)C(=O)CC(C(F)(F)F)C3` (stereo not given), for which the growth was 83.1% (inactive). As for `O=C(CCNCc1ccccc1)c1ccccc1`, the figure is 102% (inactive).
